FBW7 activator: activators of human E3 ligase FBW7; AID 1259310; Q969H0; hit rate 0.13% among 650,000; normalized activity (activation), % at 26.1 µM; AlphaScreen FBW7–phospho-cyclin E peptide binding, activator screen; in the data active means normalized activity above about 1.9%;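 further: purified mutant Fbw7 with reduced substrate affinity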
MITF primary: human MITF inhibition, primary screen. AlphaScreen MITF homodimerization, bead proximity signal. inhibition, % at 2.6 µM. hit rate 0.91% among 650,000; in the data active means inhibition above about 50%
GPR151 ag: human GPR151 activation. PathHunter beta-arrestin GPR151 cells, luminescence. hit rate 1% among 650,000. activation, % at 11.2 µM. Q8TDV0; in the data active means activation above about 4.9%
TEAD-YAP block: TEAD-YAP interaction inhibition; HEK-TIYL cells, TEAD-Gal4/YAP UAS-luciferase luminescence; inhibition, % at 9.12 µM; hit rate 1.4% among 640,000; AID 1259422; in the data active means inhibition above about 32%
GPR151 confirm: human GPR151 activation, confirmation screen | shares compounds with GPR151 ag | activation, % at 11.2 µM | GPR151 PathHunter beta-arrestin cells, luminescence, 90 min; % of EA-reagent control over plate median | 6,700 tested, under 10 active;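 active means mean percent activation across replicates above the confirmation screen cutoff of 4.91%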
GPR119 counter: activates human GPR119 in a GPR151 counter-screen. hit rate 0.3% among 6,700. AID 1508611. shares compounds with GPR151 ag. activation, % at 11.2 µM. GPR119 PathHunter beta-arrestin cells, luminescence, 90 min; 0 = compound-well median, 100 = enzyme-acceptor control;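 active means mean percent activation in the counterscreen above 29.09%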;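 further: counterscreen on off-target GPR119 to flag nonselective hits from the GPR151 activator screen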
Target sequence (Q8TDV5 whole entry, looked up): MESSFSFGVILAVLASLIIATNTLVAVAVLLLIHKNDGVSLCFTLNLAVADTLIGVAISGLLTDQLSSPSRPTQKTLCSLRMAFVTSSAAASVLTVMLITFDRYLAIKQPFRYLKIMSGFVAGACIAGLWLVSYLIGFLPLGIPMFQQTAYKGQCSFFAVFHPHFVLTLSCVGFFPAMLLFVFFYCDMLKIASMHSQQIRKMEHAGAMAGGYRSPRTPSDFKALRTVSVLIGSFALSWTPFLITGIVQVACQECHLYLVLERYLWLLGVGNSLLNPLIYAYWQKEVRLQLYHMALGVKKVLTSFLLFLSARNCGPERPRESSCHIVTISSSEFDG
Hits are given with their value; 0 = inactive; - = no result shown. Shown are actives, neighbours in structure and some others; about 3.5% of the full set was active somewhere.

SMILES	FBW7 activator	MITF primary	GPR151 ag	TEAD-YAP block	GPR151 confirm	GPR119 counter
O=C(Nc1ccc(-c2cn[nH]n2)cc1)C1COc2ccc(Cl)cc2C1 (stereo not given)	0	0	0	0	-	-
Cc1nnc(NC(=O)C(C)N2CCCC2)s1 (stereo not given)	0	0	14	0	0	0
NS(=O)(=O)c1cc2c(cc1Cl)NC(c1ccc(Cl)cc1)NS2(=O)=O (stereo not given)	0	0	0	0	-	-
CCCCNC(=O)/C(=C\c1cccc([N+](=O)[O-])c1)NC(=O)c1ccc(C)cc1	0	0	0	0	-	-
O=C(O)c1ccc(NC(=O)c2ccccc2NC(=O)c2cccc(Br)c2)cc1	0	0	5.5	0	0	0
CCCCC(C)(C)[C@H](O)/C=C/[C@H]1C=CC(=O)[C@@H]1C/C=C\CCCC(=O)O	-	0	13.0	-	0	0
O=C(N/N=C/c1ccc(Cl)c([N+](=O)[O-])c1)c1cc(-c2ccccc2)n[nH]1	0	0	7.2	0	0	0
Cc1cc(C)c(C#N)c(SCC(=O)NC(C)C23CC4CC(CC(C4)C2)C3)n1 (stereo not given)	0	0	0	0	-	-
CN(C1=NC(=O)/C(=C/c2ccc([N+](=O)[O-])cc2)S1)c1ccc(O)cc1	0	0	0	0	-	-
O=C(NC1CCCCC1)c1cnc(N2CCCC2)nc1	0	0	0	0	-	-
CCOC(=O)c1c(C)n(C)c2ccc(OCC#N)cc12	0	0	7.1	0	0	0
CC(C)Oc1ccc(NC(=O)c2cccc(Cl)c2)cc1	0	0	0	0	-	-
O=C(Nc1ccccc1)N1CCC(CO)(CCc2ccccc2)CC1	0	0	9.9	0	0	0
O=[N+]([O-])c1c(Nc2ccc(Br)cc2F)ccc2nonc12	0	0	5.0	0	0	0
CCOc1ccc2c(c1)nc(NCCO)n2CC	0	0	0	0	-	-
c1ccc(CN2CCC(Nc3nc(Nc4ccc(N5CCOCC5)cc4)nc4nc[nH]c34)CC2)cc1	0	0	0	0	-	-
Clc1ccc(N2CCN(Cc3ccco3)CC2)cc1	0	0	5.0	0	0	0
O=C(NCC(c1ccco1)N1CCOCC1)c1ccc(F)cc1 (stereo not given)	0	0	5.4	0	0	0
CNc1cc(N2CCN(S(=O)(=O)c3ccc4c(c3)CCCC4)CC2)ccc1[N+](=O)[O-]	0	0	13	0	0	0
CCCc1cc(C(=O)Nc2ccc(OC)cc2OC)no1	0	0	17	0	0	0
O=C(CN1CC(c2ccccc2)CC1=O)NCC1Cc2cccc(-c3cnccn3)c2O1 (stereo not given)	0	0	0	0	-	-
OC1CCN(Cc2ccc3c(c2)OCO3)CC1	0	0	0	0	-	-
COc1ccc(OC)c(NC(=O)COc2ccccc2C(C)(C)C)c1	0	0	0	0	-	-
O=C(CCOc1ccccc1)Nc1ccnn1C1CCN(C2CCOCC2)CC1	0	0	0	0	-	-
COc1ccccc1C(=O)Nc1nc2ccc(NC(C)=O)cc2s1	0	0	0	0	-	-
SMILES	FBW7 activator	MITF primary	GPR151 ag	TEAD-YAP block	GPR151 confirm	GPR119 counter
Cn1c(C(=O)N2CCN(c3ccc(F)cc3)CC2)cc2c(=O)n3ccccc3nc21	0	0	5.6	0	0	0
O=C(CSc1nnc(-c2ccco2)o1)c1ccc2c(c1)OCCO2	0	0	12	0	0	0
CCN(CC(=O)O)S(=O)(=O)c1cc(Cl)ccc1Cl	0	0	0	0	-	-
CCOC(=O)c1sc(NC(=O)C(CC)Sc2nnc3c4ccccc4n(C)c3n2)nc1C (stereo not given)	0	0	0	0	-	-
O=C1CCCN1CCn1cnc2c(NC3CC3)nc(Nc3ccncc3)nc21	0	0	12	0	0	0
CC(=O)Nc1ccc(NC(=S)NC(=O)c2cccc(Cl)c2)cc1	0	0	0	0	-	-
COc1cccc(CN(CCN(C)C)C(=O)[C@@H](Cc2ccc(-c3cn[nH]c3)cc2)NC(=O)C(C)O)c1 (stereo not given in full)	0	0	5.1	0	0	0
CCCCOc1ccc(CSc2nncn2N)cc1[N+](=O)[O-]	0	0	5.1	0	0	0
CC(=O)NCCSCc1cc2cccc3c2n(c1=O)CCC3	0	0	6.3	0	0	0
O=C(Nc1nnc(COc2ccccc2)o1)c1cc(Br)ccc1Cl	0	0	4.9	0	0	0
CCC(C)NCCOCCOc1ccccc1 (stereo not given)	0	0	0	0	-	-
Cc1ccc(NC(=O)CSc2nnc(NC(=O)COc3ccccc3)s2)cc1	0	0	0	0	-	-
COc1ccc(C(=O)NCCC(=O)NCC2CCCO2)cc1OC (stereo not given)	0	0	5.7	0	0	0
C[C@H]1O[C@@H](O[C@H]2[C@@H](O)C[C@H](O[C@H]3[C@@H](O)C[C@H](O[C@H]4CCC5(C)[C@H](CC[C@@H]6[C@@H]5C[C@@H](O)C5(C)C(C7=CC(=O)OC7)CCC65O)C4)O[C@@H]3C)O[C@@H]2C)C[C@H](O)[C@@H]1O (stereo not given in full)	0	0	5.0	-	0	98.4
CCCCOc1ccc(C(=O)N/C(=C\c2ccco2)C(=O)OC)cc1	0	0	0	0	-	-
Nc1nc(NC(=O)C(Cl)(Cl)Cl)nn1-c1ccccc1	0	0	7.0	0	0	0
O=C1/C(=C\c2ccc(-c3ccc(Cl)cc3)o2)Sc2ccccc21	0	0	8.4	0	0	0
CC(C)(C)c1ccc(OCC(O)CS(=O)Cc2ccccc2)cc1 (stereo not given)	0	0	5.4	0	0	0
O=C(COC(=O)c1cccc(N2C(=O)c3ccccc3C2=O)c1)c1cccc([N+](=O)[O-])c1	0	0	0	0	-	-
Cc1cccc(Cn2c(SCC(C)C)nc3c2c(=O)[nH]c(=O)n3C)c1	0	0	5.2	0	0	0
O=C1CCCN1CCCNc1nc(NCCN2CCOCC2)c2ncn(CCN3CCCC3=O)c2n1	0	0	6.4	0	0	0
COc1cc(-c2nc3sc4c(c3c(=O)[nH]2)CCCC4)ccc1OCCOc1ccc(C)c(C)c1	0	0	5.7	0	0	0
Cc1ccc(Cl)cc1NC(=O)CSc1nc2ccc(NC(=O)c3ccccc3Cl)cc2s1	0	0	0	0	-	-
O=C1NC(=S)S/C1=C\c1ccc(-c2ccc(C(=O)O)cc2)o1	0	0	0	0	-	-
Cn1c(SCc2ccncc2)nnc1C1CCN(Cc2ccc3c(c2)OCO3)CC1	0	0	0	0	-	-
Cc1ccc(S(=O)(=O)Nc2ccc(NC(=O)/C=C/c3ccc4c(c3)OCO4)cc2)cc1	0	0	7.6	0	0	0
Clc1ccc(-n2ncc3c(N4CCN(c5cccc(Cl)c5)CC4)ncnc32)cc1	0	0	0	0	-	-

From PubChem
